Experimental data as given in PubChem BioAssay (NCI).
Where “and” joins values, the source holds several entries; their conditions need not be identical. Equal entries are not always repeated. The panel holds about 83,000 compounds, 20% with a hit somewhere; the sample as a whole holds those more often.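 Cell lines were cultured in 96-well plates, exposed to a single compound concentration, and assessed for percent growth 48 hours later.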 Unmarked numbers belong to inactive results. Calls of active or inactive are those of the source. Rule for the calls: active = growth percent below 10; inactive = the rest.

How the values were obtained:
Experiment in all cases: NCI-60 one-dose screen, 48 h (100 = growth as untreated, 0 = no growth, -100 = all killed)
Details in all cases: 10 µM unless noted
[1] = tested on: SK-MEL-2 melanoma
[2] = tested on: EKVX NSCLC
[3] = tested on: SN12C renal
[4] = tested on: UO-31 renal
[5] = tested on: TK-10 renal
[6] = tested on: ACHN renal
[7] = tested on: CAKI-1 renal
[8] = tested on: A498 renal
[9] = tested on: CCRF-CEM leukemia
[10] = tested on: MOLT-4 leukemia

Compound: CCC1(OC(=O)c2ccccc2SSCCOC(=O)CCCCC2SCC3NC(=O)NC32)C(=O)OCc2c1cc1n(c2=O)Cc2cc3ccccc3nc2-1 (stereo not given)
- growth [1]: 103%
- growth [2]: 52.1%
- growth [3]: 32.3%
- growth [4]: 38.4%
- growth [5]: 94.8%
- growth [6]: 20.3%
- growth [7]: 10.5%
- growth [8]: 104%
- growth [9]: 9.01% (active)
- growth [10]: 21.8%

Compound: COc1ccc(C(=O)c2c(N)c(C#N)cn2-c2ccc([N+](=O)[O-])cc2)cc1
- growth [1]: 108%
- growth [2]: 93.6%
- growth [3]: 101%
- growth [4]: 90.1%
- growth [5]: 117%
- growth [6]: 106%
- growth [7]: 85.4%
- growth [8]: 126%
- growth [9]: 112%
- growth [10]: 105%

Compound: COc1cc2cc(C(=O)N3C[C@@H](CCl)c4c3cc(OC(=O)N(C)CCSSCCN3CCOCC3)c3ccccc43)[nH]c2c(OC)c1OC
- growth [1]: -86.8% (active)
- growth [2]: -40.1% (active)
- growth [3]: -48.4% (active)
- growth [4]: -28.2% (active)
- growth [5]: -40% (active)
- growth [6]: -18.9% (active)
- growth [7]: -45.3% (active)
- growth [8]: -15.9% (active)
- growth [9]: -15.9% (active)
- growth [10]: -18.2% (active)

Compound: O=C(N/N=C/c1ccc(B(O)O)s1)c1[nH]c2ccc(Br)cc2c1-c1ccccc1
- growth [1]: -82.6% (active)
- growth [2]: -98.8% (active)
- growth [3]: -79.4% (active)
- growth [4]: -76.3% (active)
- growth [5]: -93.2% (active)
- growth [6]: -100% (active)
- growth [7]: -59.8% (active)
- growth [8]: -88.3% (active)
- growth [9]: -16.5% (active)
- growth [10]: -8% (active)

Compound: CCN1CCN(Cc2ccc(C(=O)Nc3cccc(Nc4ccc5c(OC)cccc5n4)c3)cc2C(F)(F)F)CC1
- growth [1]: -76% (active)
- growth [2]: -95.7% (active)
- growth [3]: -90.5% (active)
- growth [4]: -85.8% (active)
- growth [5]: -86.2% (active)
- growth [6]: -100% (active)
- growth [7]: -98.3% (active)
- growth [8]: -88.8% (active)
- growth [9]: -30.5% (active)
- growth [10]: -45.4% (active)

Compound: O=C(/C=C1\C(=O)N(Cc2ccccc2)c2ccccc21)c1cc2ccccc2oc1=O
- growth [1]: 109%
- growth [2]: 79.6%
- growth [3]: 93%
- growth [4]: 42.9%
- growth [5]: 84.6%
- growth [6]: 17.9%
- growth [7]: 69.9%
- growth [8]: 144%
- growth [9]: 43.6%
- growth [10]: 31.9%

Compound: COc1cc(CNC(=O)[C@]23CCC(C)(C)CC2C2=CCC4[C@@]5(C)CCC(OC(C)=O)C(C)(C)C5CC[C@@]4(C)[C@]2(C)CC3)ccc1OCc1cn(-c2ccc(Cl)cc2Cl)nn1 (stereo not given in full)
- growth [1]: 99.8%
- growth [2]: 86.5%
- growth [3]: 94.1%
- growth [4]: 80.2%
- growth [5]: 134%
- growth [6]: 101%
- growth [7]: 77.9%
- growth [8]: 146%
- growth [9]: 98.2%
- growth [10]: 104%

Compound: COc1ccc(N=Nc2c(N)nn3c(-c4cc5cc(Br)ccc5oc4=O)ccnc23)cc1
- growth [1]: 29.6%
- growth [2]: 34.8%
- growth [3]: 17.6%
- growth [4]: 8.11% (active)
- growth [5]: 62%
- growth [6]: -21.2% (active)
- growth [7]: 12%
- growth [8]: 36.1%
- growth [9]: 96.2%
- growth [10]: 85.6%

Compound: COc1ccc(N=Nc2c(N)nn3c(-c4cc5ccccc5oc4=O)ccnc23)cc1
- growth [1]: 39.3%
- growth [2]: 44.1%
- growth [3]: 24.1%
- growth [4]: 40.7%
- growth [5]: 77.7%
- growth [6]: 3.84% (active)
- growth [7]: 53.8%
- growth [8]: 138%
- growth [9]: 96.3%
- growth [10]: 104%

Compound: COc1ccc(C(=O)/C=C/c2ccc3c(c2)OCCO3)cc1S(N)(=O)=O
- growth [1]: 114%
- growth [2]: 84.8%
- growth [3]: 68.6%
- growth [4]: 48.5%
- growth [5]: 95.6%
- growth [6]: 69.6%
- growth [7]: 85.6%
- growth [8]: 109%
- growth [9]: 91%
- growth [10]: 37.4%

Compound: O=C(COc1ccc(/C=C2/C(=O)Nc3ccc(Cl)cc32)cc1)Nc1ccc(Br)cc1
- growth [1]: 16.3%
- growth [2]: -27.8% (active)
- growth [3]: -80.6% (active)
- growth [4]: -73.7% (active)
- growth [5]: -65.4% (active)
- growth [6]: -82.9% (active)
- growth [7]: -73% (active)
- growth [8]: -51% (active)
- growth [9]: -23.9% (active)
- growth [10]: -46.5% (active)

Compound: COc1ccc(-c2cc(C(=O)OCc3ccc(Br)cc3)nn2-c2ccc(S(C)(=O)=O)cc2)cc1OC
- growth [1]: 95%
- growth [2]: 76.1%
- growth [3]: 78.3%
- growth [4]: 42.4%
- growth [5]: 75.5%
- growth [6]: 85.1%
- growth [7]: 83.5%
- growth [8]: 70.3%
- growth [9]: 84.2%
- growth [10]: 64.5%

Compound: COc1cc(C2C(C(=O)OCc3ccccc3)=C(C)Nc3nc4ccccc4n32)cc(OC)c1OC (stereo not given)
- growth [1]: 47.5%
- growth [2]: 36.8%
- growth [3]: 37.1%
- growth [4]: 1.37% (active)
- growth [5]: 34.6%
- growth [6]: -4.94% (active)
- growth [7]: 6.89% (active)
- growth [8]: -22.7% (active)
- growth [9]: 41.7%
- growth [10]: 33.2%

Compound: Cc1nc2sccn2c1-c1nnc(SCC(C)C)o1
- growth [1]: 92.1%
- growth [2]: 74.5%
- growth [3]: 88.4%
- growth [4]: 67.7%
- growth [5]: 127%
- growth [6]: 87.8%
- growth [7]: 76.7%
- growth [8]: 98.5%
- growth [9]: 51.6%
- growth [10]: 84.1%

Compound: Cc1ccc2nc(COc3ccc(C(=O)NNC(=O)Nc4ccc(Cl)c(C(F)(F)F)c4)cc3)[nH]c2c1
- growth [1]: 98.4%
- growth [2]: 77.3%
- growth [3]: 38.7%
- growth [4]: 110%
- growth [5]: 110%
- growth [6]: 89.7%
- growth [7]: 73.2%
- growth [8]: 116%
- growth [9]: 41.6%
- growth [10]: 75.5%

Compound: Cc1ccc(N=Nc2c(N)nn3c(-c4cc5ccccc5oc4=O)ccnc23)cc1
- growth [1]: 61.5%
- growth [2]: 49.2%
- growth [3]: 48.2%
- growth [4]: 53.8%
- growth [5]: 57.9%
- growth [6]: 34.9%
- growth [7]: 57.1%
- growth [8]: 150%
- growth [9]: 70.2%
- growth [10]: 39%

Compound: Nc1nc(-c2ccccc2)c(N=Nc2ccc(Cl)cc2Cl)s1
- growth [1]: -61.1% (active)
- growth [2]: -30.5% (active)
- growth [3]: -95% (active)
- growth [4]: -20% (active)
- growth [5]: -13.9% (active)
- growth [6]: -31.2% (active)
- growth [7]: -34.3% (active)
- growth [8]: -16.8% (active)
- growth [9]: -0.55% (active)
- growth [10]: -24.6% (active)

Compound: CN1CCN(CCS(=O)(=O)Nc2cc(-c3ccc4ncnc(Nc5ccc(F)c(Cl)c5)c4c3)cnc2Cl)CC1
- growth [1]: -52.2% (active)
- growth [2]: -22.2% (active)
- growth [3]: 27.7%
- growth [4]: 18.2%
- growth [5]: 1.24% (active)
- growth [6]: 23.2%
- growth [7]: 6.32% (active)
- growth [8]: -30.9% (active)
- growth [9]: 8.02% (active)
- growth [10]: -49.7% (active)

Compound: OC(c1ccccc1)(c1ccccc1)C1CCN(c2ccc3nnc(Cl)n3n2)CC1
- growth [1]: 31.3%
- growth [2]: 19.9%
- growth [3]: 50.1%
- growth [4]: -74.1% (active)
- growth [5]: 49.7%
- growth [6]: 29.7%
- growth [7]: 30.8%
- growth [8]: 77.8%
- growth [9]: 18.2%
- growth [10]: -2.45% (active)

Compound: Cc1ccc(N=Nc2c(N)nn3c(-c4cc5cc(Br)ccc5oc4=O)ccnc23)cc1
- growth [1]: 108%
- growth [2]: 72.2%
- growth [3]: 35.6%
- growth [4]: 79.8%
- growth [5]: 81.9%
- growth [6]: 54.4%
- growth [7]: 80.8%
- growth [8]: 51.9%
- growth [9]: 99.8%
- growth [10]: 98.6%

Compound: COc1cc(C=O)ccc1Oc1nc(Nc2ccc(F)cc2)nc(N(C)C)n1
- growth [1]: 62.6% and 85.2%
- growth [2]: 76.9% and 60.4%
- growth [3]: 92.2% and 58.5%
- growth [4]: 67.6% and 48.7%
- growth [5]: 84.2% and 86.8%
- growth [6]: 105% and 63.3%
- growth [7]: 69.2% and 58.3%
- growth [8]: 98.6% and 123%
- growth [9]: 86.1% and 18.1%
- growth [10]: 73.1% and 23.8%

Compound: Oc1ccc(Cl)c(Nc2nc(SCCN3CCOCC3)nc3c2cnn3CC(Cl)c2ccc(Br)cc2)c1 (stereo not given)
- growth [1]: 20.6%
- growth [2]: 37%
- growth [3]: 35%
- growth [4]: 14%
- growth [5]: 36.1%
- growth [6]: 12.9%
- growth [7]: 21.2%
- growth [8]: 63.4%
- growth [9]: 3.42% (active)
- growth [10]: -24% (active)

Compound: COc1ccc(-c2nc3ccccc3n2CC(=O)N=Nc2c(O)[nH]c3ccc(Br)cc23)cc1
- growth [1]: 85.4%
- growth [2]: 85%
- growth [3]: 97%
- growth [4]: 66.7%
- growth [5]: 94.8%
- growth [6]: 87.8%
- growth [7]: 74.9%
- growth [8]: 139%
- growth [9]: 67.2%
- growth [10]: 37.2%

Compound: Nc1nn2c(-c3cc4cc(Br)ccc4oc3=O)ccnc2c1N=Nc1ccc(Br)cc1
- growth [1]: 60%
- growth [2]: 25.9%
- growth [3]: -23.6% (active)
- growth [4]: 0.343% (active)
- growth [5]: 23.4%
- growth [6]: 10.7%
- growth [7]: 3.98% (active)
- growth [8]: -4.21% (active)
- growth [9]: 96.6%
- growth [10]: 83.1%

Compound: O=C(O)CC1S/C(=N/N=C/c2nc3ccccc3s2)NC1=O (stereo not given)
- growth [1]: 116%
- growth [2]: 54.7%
- growth [3]: 101%
- growth [4]: 52.7%
- growth [5]: 104%
- growth [6]: 78.3%
- growth [7]: 77.3%
- growth [8]: 155%
- growth [9]: 93%
- growth [10]: 95.2%

Compound: CC(C)C[C@H](NC(=O)CNC(=O)C[C@H]1O[C@@H]2OC3(C)CC[C@H]4[C@H](C)CC[C@@H]([C@H]1C)[C@@]24O3)B(O)O
- growth [1]: -61.9% (active)
- growth [2]: 27.3%
- growth [3]: -39.2% (active)
- growth [4]: 10.5%
- growth [5]: 12.1%
- growth [6]: 6.33% (active)
- growth [7]: 15.8%
- growth [8]: 21.1%
- growth [9]: -12.4% (active)
- growth [10]: 7.31% (active)
